Reference: PubChem BioAssay (EPA / NIEHS)
Where “and” joins values, the source holds several entries; their conditions need not be identical. Equal entries are not always repeated. Inconclusive results are not listed. Some compounds were tested as several samples or in several runs, with calls that do not always agree. Calls of active or inactive are those of the source. Rule for the calls, unless noted: active = hit-call score of the fitted dose curve at least 0.9, where 1 is the maximum; inactive = score below 0.9.

Key:
[1] = CCTE_Simmons_MITO_inhib_resp_rate: CCTE's HepG2 Seahorse XF Respirometric Screening Assay at Inhibited Respiratory State [full ETC block], Simmons Lab (AID 2284006); conditions: actives raise or lower the signal
How it was run: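 Compound injected onto HepG2 cells (125 nM–100 uM final, 7 points); FCCP then rotenone/antimycin A added. Oxygen consumption read every 6 min (3 min mix, 3 min measure) for 72 min. Inhibited-state OCR fitted against DMSO.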

[2] = CCTE_Simmons_MITO_viability: CellTiter-Glo Viability Assessment for CCTE's HepG2 Seahorse XF Respirometric Screening Assay [post-hoc], Simmons Lab (AID 2284007; active = hit-call score of the fitted dose curve at least 0.9, where 1 is the maximum;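 for AC50: cells exposed to chemical for 90 min before the ATP read; actives lower ATP signal relative to DMSO baseline meaning reduced viability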)
How it was run: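 After the Seahorse oxygen-consumption sequence (basal, FCCP, rotenone/antimycin A; 72 min total), HepG2 viability was scored as ATP content by bioluminescence. Chemicals ran at seven concentrations up to 100 uM final for 90 min.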

[3] = CCTE_Shafer_MEA_acute_spike_number: CCTE's Neural Acute Assay for Total Number of Spikes, Shafer Lab (AID 2284008);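 for AC50: curve fitted for decrease in spike count so AC50 reflects inhibitors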
How it was run: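 Using an adaptive detector set to 8x rms noise, spikes were counted in 40-min windows before and after compound addition (0.03-40 uM) to rat cortical networks at 37 C; the well-level change from baseline was analysed relative to DMSO.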

[4] = CCTE_Shafer_MEA_acute_firing_rate_mean: CCTE's Neural Acute Assay for Mean Firing Rate, Shafer Lab (AID 2284009);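 note: analyzed for loss of signal so actives lower firing rate relative to DMSO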
How it was run: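 Percent change in well-mean firing rate was derived from extracellular spikes detected at 8x rms noise (300-5000 Hz band-pass) before and after a 40-min compound exposure. Cultures were primary rat cortical neurons, tested at 0.03-40 uM.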

[5] = CCTE_Harrill_HTTr_Viability_MCF7: CCTE's 6-hour Cell Viability Assessment for the High-Throughput Transcriptomics (HTTr) Platform, in MCF-7 cells cultured in DMEM + 10% fetal bovine serum, Harrill Lab (AID 2284010)
How it was run: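 Cells were dosed with chemicals in an eight-point dilution series, imaged 6 hours later for propidium iodide uptake, and the endpoint was analyzed by bidirectional fitting against DMSO as negative control.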

[6] = CCTE_Harrill_HTTr_Apoptosis_MCF7: CCTE's 6-hour Apoptosis Assessment for the High-Throughput Transcriptomics (HTTr) Platform, in MCF-7 cells cultured in DMEM + 10% fetal bovine serum, Harrill Lab (AID 2284011)
How it was run: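 Apoptosis in MCF-7 cells grown in DMEM with 10% fetal bovine serum was scored after a six hour exposure by high content imaging of caspase-3/7 activation (CellEvent Caspase 3/7 Green), with DMSO serving as negative control and baseline.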

[7] = CCTE_Harrill_HTTr_CellCount_MCF7: CCTE's Cell Proliferation Assessment for the High-Throughput Transcriptomics (HTTr) Platform, Harrill Lab (AID 2284012; active = hit-call score of the fitted dose curve at least 0.9, where 1 is the maximum;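 note: count of Hoechst-stained nuclei per well by high-content imaging in MCF-7 cells; cells exposed to compound for six hours; intended direction is loss of nuclei count meaning fewer cells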)
How it was run: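 Chemicals in eight-point dilution series are added to MCF-7 cells for six hours, nuclei are stained with Hoechst and imaged, and per-well nuclei counts are fitted in both directions relative to DMSO controls.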

[8] = CCTE_Shafer_MEA_acute_burst_number: CCTE's Neural Acute Assay for Single-Electrode Bursts, Shafer Lab (AID 2284013)
How it was run: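 Spontaneous network activity of primary rat cortical neurons was recorded extracellularly on microelectrode arrays at 37 C, with 40-min periods before and during exposure to 0.03-40 uM compound on DIV 13 or 15.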

[9] = CCTE_Shafer_MEA_acute_burst_duration_mean: CCTE's Neural Acute Assay for Mean Burst Duration, Shafer Lab (AID 2284014);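 note: hits are decreases in mean burst duration relative to DMSO controls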
How it was run: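 Read-out is the per-well percent change in mean burst duration (first to last spike within a single-electrode burst) between 40-min recordings before and after compound. Cultures were primary rat cortical neurons on MEAs, dosed at 0.03-40 uM on DIV 13 or 15.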

[10] = CCTE_Shafer_MEA_acute_per_burst_spike_number_mean: CCTE's Neural Acute Assay for Average Number of Spikes Per Burst, Shafer Lab (AID 2284015);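 note: hits are decreases in mean spikes per burst versus baseline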
How it was run: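 Primary rat cortical neurons on 48-well MEA plates, treated on DIV 13 or 15 at 0.03-40 uM. Spontaneous activity recorded 40 min before and 40 min after compound at 37 C; percent change in mean spikes per single-electrode burst per well, fitted in the loss direction versus DMSO.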

[11] = CCTE_Shafer_MEA_acute_interburst_interval_mean: CCTE's Neural Acute Assay for Mean Interburst Interval, Shafer Lab (AID 2284016);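 note: percent change of mean interburst interval versus each well's own pre-dose baseline; curves fitted for decrease in interburst interval relative to DMSO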
How it was run: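 Primary rat cortical neurons on 16-electrode MEA wells were recorded 40 min at baseline on DIV 13 or 15, then 40 min after compound (0.03-40 uM), at 37 C. Value is percent change in mean interburst interval per well, DMSO as negative control.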

[12] = CCTE_Shafer_MEA_acute_burst_percentage_mean: CCTE's Neural Acute Assay for Percentage of Spikes in a Burst, Shafer Lab (AID 2284017);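 for AC50: curve fitted for loss of signal so potency reflects decreased burst percentage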
How it was run: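 Primary rat cortical neurons on 16-electrode MEA wells; 40 min baseline recorded at DIV 13 or 15, then 40 min after compound (0.03-40 uM) at 37 C. Well-mean fraction of spikes in single-electrode bursts; percent change from baseline, DMSO as negative control.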

[13] = CCTE_Shafer_MEA_acute_burst_percentage_std: CCTE's Neural Acute Assay for Standard Deviation of Burst Percentage, Shafer Lab (AID 2284018);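 note: fitted in the negative direction so actives lower burst percentage SD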
How it was run: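 Value is percent change from baseline in the across-electrode SD of spikes-in-bursts percentage, wells with >/= 10 active electrodes. Acute 40-min exposure to 0.03-40 uM on DIV 13 or 15 rat cortical cultures, recorded at 37 C after 40-min baseline.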

[14] = CCTE_Shafer_MEA_acute_per_network_burst_spike_number_mean: CCTE's Neural Acute Assay for Average Number of Spikes in a Network Burst, Shafer Lab (AID 2284019);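 for AC50: curve fitted for loss of signal so actives reduce spikes per network burst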
How it was run: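 Read-out is mean spike count per network burst, taken as percent change between a 40-min pre-exposure and a 40-min post-exposure recording per well. Rat primary cortical neurons on MEAs at 37 C, DIV 13 or 15; compounds at 0.03-40 uM.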

[15] = CCTE_Shafer_MEA_acute_per_network_burst_spike_number_std: CCTE's Neural Acute Assay for Standard Deviation of Number of Spikes in a Network Burst, Shafer Lab (AID 2284020);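 note: fitted for decrease in spike-number SD versus DMSO so actives lower it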
How it was run: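 Spontaneous network activity of primary rat cortical neurons is recorded extracellularly before and after a 40-min compound exposure (0.03-40 uM) at 37 C. The endpoint is the well's percent change in burst spike-number SD.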

[16] = CCTE_Shafer_MEA_acute_per_network_burst_electrodes_number_mean: CCTE's Neural Acute Assay for Mean Number of Electrodes in a Network Burst, Shafer Lab (AID 2284021);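 note: curves fitted for decreases only so hits reduce electrodes per burst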
How it was run: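 Percent change from baseline in average electrode count per network burst, rat cortical cultures on 48-well MEAs; 40-min recordings each side of exposure, DIV 13 or 15; threshold 8x rms noise; DMSO as negative control.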

[17] = CCTE_Shafer_MEA_acute_network_burst_percentage: CCTE's Neural Acute Assay for Percentage of Network Bursts, Shafer Lab (AID 2284022);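 note: curves fitted for loss so actives lower network burst percentage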
How it was run: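 On DIV 13 or 15, at least three wells of rat cortical neurons per compound are dosed at 0.03-40 uM. Spontaneous firing is detected at 8x rms noise for 40 min before and after dosing at 37 C. The percent change in network-burst spike share is reported.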

[18] = CCTE_Shafer_MEA_acute_cross_correlation_area: CCTE's Neural Acute Assay for Area of Cross Correlation, Shafer Lab (AID 2284024);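 note: area under pooled inter-electrode spike cross-correlation near zero lag as percent change from own baseline; curves fitted for loss of cross-correlation area so actives lower synchrony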
How it was run: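 Extracellular recordings from cultured rat cortical neurons measure network synchrony as cross-correlation area; each well's post-compound value (0.03-40 uM, 40 min) is compared with its own 40 min baseline to give percent change.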

[19] = CCTE_Shafer_MEA_acute_cross_correlation_HWHM: CCTE's Neural Acute Assay for Cross Correlation at Half Width at Half Maximum, Shafer Lab (AID 2284026);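 note: percent change per well from pre-dose baseline in spike cross-correlogram half width; hits are a decrease in cross-correlogram half width relative to DMSO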
How it was run: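 Percent change in cross-correlogram half width at half maximum, narrower meaning more synchrony, was derived per well from paired 40-min recordings before and during exposure to 0.03-40 uM compound in rat cortical cultures at 37 C.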

[20] = CCTE_Shafer_MEA_acute_synchrony_index: CCTE's Neural Acute Assay for Synchrony, Shafer Lab (AID 2284027);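 note: fitted for loss of signal so actives lower synchrony relative to DMSO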
How it was run: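 Readout is percent change in the unitless network synchrony index (0 low, 1 high) between a 40-min baseline and a 40-min recording in compound. Cultures were primary rat cortical neurons on MEAs, treated at 0.03-40 uM on DIV 13 or 15.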

Measured: AC50

O=[N+]([O-])c1cc(C(F)(F)F)c(Cl)c([N+](=O)[O-])c1Nc1ncc(C(F)(F)F)cc1Cl
active: [3] 0.351 µM | [4] 0.35 µM | [5] 21.5 µM | [8] 322 nM | [9] 1.59 µM | [10] 468 nM | [11] 1.14 µM | [12] 678 nM | [14] 321 nM | [15] 465 nM | [16] 481 nM | [17] 1.13 µM | [18] 0.263 µM | [19] 5.3 µM | [20] 481 nM
inactive: [1] | [2] | [6] | [7] | [13]

CCOC(=O)CC(SP(=O)(OC)OC)C(=O)OCC (stereo not drawn)
not listed: [1] | [2] | [7]
inactive: all other assays above

CCOP(=O)(NC(C)C)Oc1ccc(SC)c(C)c1 (stereo not drawn)
active: [3] 10.2 µM | [4] 10.2 µM | [12] 30200 nM
not listed: [6] | [19]
inactive: all other assays above

CN(C)NC(=O)CCC(=O)O
not listed: [1] | [2] | [7]
inactive: all other assays above

CC(C)N(C(=O)SCC(Cl)=C(Cl)Cl)C(C)C
active: [3] 8.85 µM and 5.81 µM | [4] 8.79 µM and 5.81 µM | [10] 20 µM and 8.68 µM | [11] 11.9 µM | [12] 20 µM and 15 µM | [13] 20 µM and 7.81 µM | [14] 5790 nM | [15] 10.2 µM and 9.26 µM | [16] 11.5 µM and 5.51 µM | [17] 25.7 µM and 20 µM | [19] 20 µM and 15 µM | [20] 20 µM and 19 µM
inactive: [1] | [2] | [5] | [8] | [9] | [11] | [14] | [18]

COP(=O)(OC)OC(Br)C(Cl)(Cl)Br (stereo not drawn)
inactive: [1] | [5] | [7]
active: [2] 50 µM

FC(F)C(F)(F)OCC(Cn1cncn1)c1ccc(Cl)cc1Cl (stereo not drawn)
active: [2] 16.9 µM | [3] 5.94 µM | [4] 5.92 µM | [19] 23.8 µM
not listed: [6]
inactive: all other assays above

CSC1=N[C@@](C)(c2ccccc2)C(=O)N1Nc1ccccc1
active: [3] 5.8 µM | [4] 5.76 µM | [9] 32 µM | [10] 27100 nM | [12] 20 µM and 24.4 µM | [13] 37.7 µM and 26.1 µM | [15] 30800 nM | [17] 22.1 µM | [19] 29.8 µM and 18.1 µM | [20] 20 µM and 22.8 µM
inactive: [1] | [2] | [3] | [4] | [5] | [8] | [9] | [10] | [11] | [14] | [15] | [16] | [17] | [18]

CC[C@H](C)[C@H]1O[C@]2(C=C[C@@H]1C)C[C@@H]1C[C@@H](C/C=C(\C)[C@@H](O[C@H]3C[C@H](OC)[C@@H](O[C@H]4C[C@H](OC)[C@@H](NC)[C@H](C)O4)[C@H](C)O3)[C@@H](C)/C=C/C=C3\CO[C@@H]4[C@H](O)C(C)=C[C@@H](C(=O)O1)[C@]34O)O2
active: [1] 84.7 µM | [2] 86.9 µM | [3] 4.95 nM and 26.8 nM | [4] 4.94 nM and 26.8 nM | [5] 50 µM | [7] 50 µM | [8] 7.43 nM and 28.2 nM | [9] 38.2 µM and 1.5 µM | [10] 26.5 nM and 1.5 µM | [11] 26.1 nM and 2.28 µM | [12] 26.6 nM and 37.8 nM | [13] 48.5 nM and 2.98 µM | [14] 22.5 nM and 1.91 µM | [15] 23.7 nM and 1.5 µM | [16] 615 nM and 8.88 µM | [17] 43 nM and 1.55 µM | [18] 0.00626 µM | [19] 25.5 nM and 47.5 nM | [20] 37.6 nM and 751 nM
inactive: [18]

S=C1NCCN1
inactive: [5] | [6]

CC(=NC#N)N(C)Cc1ccc(Cl)nc1
not listed: [1] | [2] | [6]
inactive: all other assays above
